Nine molecules from PubChem BioAssay (NCI) can be followed below.

This is part of a sample that, as a whole, favours compounds with a hit. Of some 83,000 tested, about 20% had one in any assay.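 96-well plates, one dose, 48 hours. Percent growth reported; active if below 10.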 Values without a mark were called inactive. Active and inactive are the calls of the source.

Among the test systems are HCT-15 colon; HT29 colon; SNB-19 CNS; U251 CNS; PC-3 prostate; SK-MEL-5 melanoma; UACC-62 melanoma; LOX IMVI melanoma; SK-MEL-28 melanoma; SK-MEL-2 melanoma; EKVX NSCLC; SN12C renal; UO-31 renal; TK-10 renal; ACHN renal; CAKI-1 renal; A498 renal; CCRF-CEM leukemia; MOLT-4 leukemia.
What all share (experiment): NCI-60 one-dose screen, 48 h (100 = growth as untreated, 0 = no growth, -100 = all killed)
Holding throughout (conditions): 10 µM unless noted

For `O=[N+]([O-])c1cccc(-c2nc(-c3ccc(Cl)cc3Cl)cn2-c2ccccc2)c1`, the growth in the experiment with HCT-15 colon is -6.56% (active); in the experiment with HT29 colon, -67.8% (active); with SNB-19 CNS, 53.7%; in the experiment on U251 CNS it was -60.5% (active); in the experiment with PC-3 prostate, -47.7% (active); in the experiment with SK-MEL-5 melanoma, 71.4%. The growth in the experiment with UACC-62 melanoma is 31.3%; in the experiment on LOX IMVI melanoma it was 3.46% (active); with SK-MEL-28 melanoma it was -16.4% (active); in the experiment with SK-MEL-2 melanoma, 52.4%; with EKVX NSCLC, -8.4% (active); in the experiment with SN12C renal it was 11.5%. In addition, the growth was 2.03% (active) in the experiment on UO-31 renal; 29.3% with TK-10 renal; -52.1% (active) in the experiment on ACHN renal; -68.8% (active) in the experiment with CAKI-1 renal; -33.2% (active) with A498 renal; 95.5% in the experiment with CCRF-CEM leukemia. For the same molecule, in the experiment with MOLT-4 leukemia, the growth was 45.4%.
Turning to `COc1ccc(C(=O)c2cc3c(N)c(C(=O)Nc4cccc(Cl)c4C)sc3nc2C)cc1`, the growth in the experiment on HCT-15 colon was 15.9%; in the experiment with HT29 colon it was 6.48% (active); in the experiment with SNB-19 CNS, 39.9%; in the experiment with U251 CNS, 14.4%; with PC-3 prostate, 21.7%; in the experiment with SK-MEL-5 melanoma it was -23.8% (active). For the same molecule, the growth with UACC-62 melanoma was 32%; in the experiment with LOX IMVI melanoma, 21.9%; in the experiment with SK-MEL-28 melanoma, 63.3%; with SK-MEL-2 melanoma, 36.9%; with EKVX NSCLC, 39.6%; in the experiment on UO-31 renal it was 21.7%. Further, the growth in the experiment on TK-10 renal is 50.9%; with ACHN renal, 24.1%; in the experiment on CAKI-1 renal it was 15.6%; in the experiment with A498 renal, -12.4% (active); in the experiment with CCRF-CEM leukemia, 5.42% (active); with MOLT-4 leukemia, 8.51% (active).
For `O=C(O)c1ccc[n+](CC(=O)N2CCN(c3cc4c(cc3F)c(=O)c(C(=O)O)cn4C3CC3)CC2)c1`, the growth is 73.4% with HCT-15 colon; 92.9% with HT29 colon; 87.1% in the experiment on SNB-19 CNS; 74.7% with U251 CNS; 87.3% with PC-3 prostate; 91.7% in the experiment on SK-MEL-5 melanoma. Moreover, the growth with UACC-62 melanoma was 48.9%; with LOX IMVI melanoma it was 30.2%; in the experiment on SK-MEL-28 melanoma it was 60.4%; in the experiment on SK-MEL-2 melanoma it was 86.1%; with EKVX NSCLC, 107%; in the experiment on SN12C renal, 29.4%. In addition, the growth in the experiment on UO-31 renal is 71.8%; in the experiment on TK-10 renal it was 112%; with ACHN renal, 72.8%; with CAKI-1 renal, 92.8%; in the experiment with A498 renal, 98%; in the experiment on CCRF-CEM leukemia, -25.6% (active). The growth in the experiment on MOLT-4 leukemia was 12.6%.
Consider `CCOC(=O)C1=C(C)NC(C)=C(C(=O)OCC)C1c1cc(Br)c(O)c(OC)c1`, for which the growth is 30.9% in the experiment on HCT-15 colon; 71.4% with HT29 colon; 45.2% in the experiment on SNB-19 CNS; 33.1% with U251 CNS; 32.6% in the experiment with PC-3 prostate; 19.5% with SK-MEL-5 melanoma. For the same molecule, the growth in the experiment with UACC-62 melanoma is 48.8%; in the experiment with LOX IMVI melanoma, 36.7%; with SK-MEL-28 melanoma, 47.5%; in the experiment on SK-MEL-2 melanoma, -7.22% (active); in the experiment on EKVX NSCLC, 42.5%; in the experiment with SN12C renal, 48.5%. In addition, the growth in the experiment with UO-31 renal is 40.3%; with TK-10 renal, 34.1%; in the experiment with ACHN renal it was 61.3%; with CAKI-1 renal, 30.1%; in the experiment with CCRF-CEM leukemia, 19.9%; with MOLT-4 leukemia, 44.8%.
Consider `c1ccc(-c2nn(-c3ccccc3)[n+](-c3ccccc3-c3ccccc3)n2)cc1`, for which the growth in the experiment on HCT-15 colon is 101%; in the experiment with HT29 colon, 5.29% (active); with SNB-19 CNS it was 27.9%; with U251 CNS it was 15%; in the experiment on PC-3 prostate, 2.58% (active); in the experiment with SK-MEL-5 melanoma, -25.8% (active). For the same molecule, the growth was 26.4% in the experiment with UACC-62 melanoma; 12.5% in the experiment with LOX IMVI melanoma; 48.7% with SK-MEL-28 melanoma; -15.8% (active) in the experiment with SK-MEL-2 melanoma; 11.7% in the experiment on EKVX NSCLC; 12.9% with SN12C renal. The growth was 80.1% in the experiment with UO-31 renal; 26% in the experiment with TK-10 renal; 56% in the experiment on ACHN renal; 88.2% with CAKI-1 renal; 17.2% in the experiment with CCRF-CEM leukemia; 22.9% with MOLT-4 leukemia.
For the molecule `C=Cc1cc[n+](CCCCCCCCCCCC)cc1`, the growth is 110% with HCT-15 colon; 99.2% with HT29 colon; 103% with SNB-19 CNS; 109% with U251 CNS; 110% with PC-3 prostate; 104% in the experiment on SK-MEL-5 melanoma. Besides, the growth in the experiment with UACC-62 melanoma was 105%; in the experiment with SK-MEL-28 melanoma, 111%; with SK-MEL-2 melanoma, 150%; in the experiment on EKVX NSCLC, 105%; with SN12C renal it was 101%; in the experiment on UO-31 renal it was 94%. Besides, the growth in the experiment with TK-10 renal was 137%; in the experiment on ACHN renal, 108%; in the experiment on CAKI-1 renal, 103%; in the experiment with A498 renal, 94.9%; with CCRF-CEM leukemia, 87.9%; in the experiment on MOLT-4 leukemia, 94.7%.
With `CC1=CC[C@@H]2CC[C@]3(C)[C@H](CC[C@@H]4[C@@]5(C)CCCNC(C)(C)[C@@H]5CC[C@]43C)[C@H]2[C@@H]1C`, the growth was -57.8% (active) with HCT-15 colon; -55.2% (active) with HT29 colon; -90.8% (active) in the experiment with U251 CNS; 27.7% in the experiment with PC-3 prostate; 89.9% in the experiment with SK-MEL-5 melanoma; 92.4% in the experiment with UACC-62 melanoma. Besides, the growth with LOX IMVI melanoma is -100% (active); in the experiment on SK-MEL-28 melanoma, 63.7%; in the experiment on SK-MEL-2 melanoma, 94.6%; with UO-31 renal, 55.7%; with TK-10 renal, 80.5%; in the experiment with ACHN renal it was 8.91% (active). For the same molecule, the growth was 30.4% in the experiment with CAKI-1 renal, 60.2% with A498 renal, 5.21% (active) in the experiment with CCRF-CEM leukemia and -8.43% (active) in the experiment on MOLT-4 leukemia.
For `CCOC(=O)c1c(SC)nn(-c2cc(=O)[nH]c3ccc(Br)cc23)c1N`, the growth with HCT-15 colon is 106%; in the experiment with HT29 colon, 107%; with SNB-19 CNS it was 101%; with U251 CNS, 94.1%; in the experiment on PC-3 prostate, 94.2%; in the experiment with SK-MEL-5 melanoma, 101%. Also, the growth in the experiment with UACC-62 melanoma is 102%; with SK-MEL-28 melanoma, 117%; in the experiment on SK-MEL-2 melanoma, 99%; in the experiment on EKVX NSCLC, 88.2%; in the experiment on SN12C renal it was 108%; in the experiment on UO-31 renal, 81%. Moreover, the growth with TK-10 renal is 110%; in the experiment with ACHN renal it was 98.3%; in the experiment on CAKI-1 renal it was 87.2%; with A498 renal, 110%; with CCRF-CEM leukemia, 111%; with MOLT-4 leukemia, 111%.
Regarding `O=C(OC(OC(=O)c1cc(Cl)cc(Cl)c1)c1cccc2ccccc12)c1ccccc1` (stereo unspecified), the growth in the experiment on HCT-15 colon is 106%; in the experiment with HT29 colon, 86.7%; in the experiment with SNB-19 CNS, 100%; in the experiment on U251 CNS, 98.3%; with SK-MEL-5 melanoma, 102%; in the experiment on UACC-62 melanoma, 86.4%. Also, the growth in the experiment on LOX IMVI melanoma was 92.3%; in the experiment on SK-MEL-28 melanoma, 111%; in the experiment on SK-MEL-2 melanoma, 91.1%; with EKVX NSCLC, 97.7%; with SN12C renal, 97.5%; in the experiment with UO-31 renal, 75.6%. The growth in the experiment with TK-10 renal is 90.7%; with ACHN renal it was 102%; with A498 renal it was 84.8%; in the experiment on CCRF-CEM leukemia, 93.6%; in the experiment with MOLT-4 leukemia it was 103%.
